Experimental findings from PubChem BioAssay (NCI) are described below.

The structures appear in SMILES notation. This is part of a sample that, as a whole, favours compounds with a hit. Of some 83,000 tested, about 20% had one in any assay.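 Activity criterion: percent growth below 10, measured after cells in 96-well plates were exposed to a single compound concentration for 48 hours.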 Values without a mark were called inactive. Active and inactive are the calls of the source.

Holding throughout (experiment): NCI-60 one-dose screen, 48 h (100 = growth as untreated, 0 = no growth, -100 = all killed)
Test [1] concerns NCI-H23 lung. The following applies: 10 µM unless noted.
The test system of test [2] is NCI-H322M lung. The following applies: 10 µM unless noted.
Test [3] concerns HOP-62 NSCLC. The following applies: 10 µM unless noted.
For test [4], the system named is NCI-H460 lung. To be noted: 10 µM unless noted.
For test [5], the system named is HOP-92 NSCLC. To be noted: 10 µM unless noted.
Test [6] has as its system NCI-H522 lung. To be noted: 10 µM.
For test [7], the system named is A549/ATCC NSCLC. The following applies: 10 µM unless noted.
For test [8], the system named is 786-0 renal. To be noted: 10 µM unless noted.

Consider `COc1cc(/C=N/NC(=O)c2cnn3c2NC(c2ccccc2)C3)cc(OC)c1OC` (stereo not given), for which the growth in test [1] is 102%; in test [2], 84%; in test [3], 71.2%; in test [4], 26.7%; in test [5], 76%; in test [6], 35.5%. For the same compound, the growth in test [7] is 64.8%; in test [8], 88%.

`COc1ccc(/C=N/OCC(O)CNCc2ccccc2)cc1OC1CCCC1` (stereo not given): the growth in test [1] is 106%; in test [2], 97.2%; in test [3] it was 93.5%; in test [4] it was 102%; in test [5], 79.6%; in test [6], 105%. The growth was 93.5% in test [7] and 89.5% in test [8].

As for `CCN1CCN(c2nc3ccccc3c3c(=O)c4cc(F)ccc4sc23)CC1`, the growth is 85.6% in test [1]; 81.2% in test [2]; 73.2% in test [3]; 38.5% in test [4]; 40.2% in test [5]; 76.7% in test [6]. Besides, the growth in test [7] was 58.4%; in test [8] it was 60.6%.

Regarding `O=S(=O)(Nc1ccccc1Cl)c1ccc(-c2cnc(C3CC3)o2)cc1`, the growth in test [1] is 39.9%; in test [2], 42.3%; in test [3] it was 34.1%; in test [4] it was 18%; in test [5], 37.1%; in test [6], 10.9%. Besides, the growth is 31.4% in test [7] and 51.1% in test [8].

Turning to `O=c1oc2ccccc2cc1-c1csc(N/N=C/c2cc3ccccc3nc2Cl)n1`, the growth in test [1] is 99.8%; in test [2], 103%; in test [3], 109%; in test [4] it was 99.7%; in test [5], 97.5%; in test [6], 93.3%. For the same compound, the results for the growth in test [7] and in test [8] were 92.8% and 107%, respectively.

As to `O=C1CCC(N2Cc3c(C#CCCCNC(=O)c4cc5c(o4)C(=O)c4ccccc4C5=O)cccc3C2=O)C(=O)N1` (stereo not given), the growth in test [1] was -80.1% (active); in test [2], -88.2% (active); in test [3] it was -65.3% (active); in test [4], -82% (active); in test [5], 52.3%; in test [6], -61.2% (active). Also, the results for the growth in test [7] and in test [8] were 30% and 49.7%, respectively.

`Cl.Fc1c[c-]c(-c2ccccn2)c(F)c1.[Pt].c1ccc([PH+](CC[PH+](c2ccccc2)c2ccccc2)c2ccccc2)cc1`: the growth is -77.2% (active) in test [1]; -98.8% (active) in test [2]; -65.8% (active) in test [3]; -75.3% (active) in test [4]; -77.4% (active) in test [5]; -58.4% (active) in test [6]. Moreover, the growth in test [7] is -52.9% (active); in test [8] it was -79.4% (active).

On to `CCCCC(O)Cn1ncc(C(=O)OCC)c1NC(=O)NCc1ccccc1C(F)(F)F` (stereo not given), for which the growth in test [1] is 98.1%; in test [2] it was 105%; in test [3], 93.4%; in test [4], 103%; in test [5] it was 84.7%; in test [6], 88.3%. Moreover, the results for the growth in test [7] and in test [8] were 89.1% and 93.2%, respectively.

As for `O=C1Nc2ccc(Cl)cc2/C1=N/N=C(c1ccccc1)c1ccccc1`, the growth in test [1] is 93.9%; in test [2], 98.1%; in test [3], 83.3%; in test [4], 100%; in test [5] it was 94.2%; in test [6], 83.4%. Further, the growth in test [7] is 91.9%; in test [8] it was 102%.

As for `CCCCCCCC/C=C\CCCCCCCCOc1cccc(CC(=O)NCC[N+]2(C)CCOCC2)c1`, the growth is 90.4% in test [1]; 101% in test [2]; 66.3% in test [3]; 67% in test [4]; 86.4% in test [5]; 77% in test [6]. Moreover, the growth in test [7] was 90.6%; in test [8], 94.9%.

Turning to `O=C(NC1CC1)c1cc2n(n1)CC(c1ccccc1)N2` (stereo not given), the growth in test [1] was 100%; in test [2], 99%; in test [3], 102%; in test [4], 100%; in test [5], 85.3%; in test [6], 91.1%. Moreover, the growth in test [7] was 99.6%; in test [8], 101%.

In the case of `COC(=O)c1c2c(c(C)[n+]([O-])c1C)C(=O)C=C(NCc1cccc(OC)c1)C2=O`, the growth in test [1] was -69.2% (active); in test [2] it was -19.6% (active); in test [3] it was -15.1% (active); in test [4] it was -41.6% (active); in test [5], -43.6% (active); in test [6] it was -54.7% (active). Moreover, the growth in test [7] is -52.1% (active); in test [8] it was -3.41% (active).

Turning to `NC(=S)N/N=C1\c2ccccc2-c2c(F)c(F)c(F)c(F)c21`, the growth in test [1] is 72.4%; in test [2], 93.5%; in test [3] it was 75.6%; in test [4], 76.6%; in test [5], 87%; in test [6], 57.4%. Besides, the growth is 87.5% in test [7] and 88.8% in test [8].

As to `O=C(N/N=C/c1ccc2c(c1)OCO2)c1cnn2c1NC(c1ccccc1)C2` (stereo not given), the growth in test [1] is 57.1%; in test [2] it was 59.6%; in test [3] it was 60.5%; in test [4], 30.1%; in test [5] it was 73.7%; in test [6] it was 45.7%. Also, the growth in test [7] is 45%; in test [8], 78.9%.

For the compound `COc1ccc(/C=N/OCC(O)CN2CCC(O)CC2)cc1OC1CCCC1` (stereo not given), the growth in test [1] was 106%; in test [2], 108%; in test [3], 103%; in test [4] it was 106%; in test [5], 98.2%; in test [6] it was 99.2%. Also, the growth in test [7] is 101%; in test [8], 102%.
